# mHTT CaM bind: inhibitors of human mutant huntingtin-calmodulin interaction; inhibition, % at 15 µM; AlphaScreen His-mHTT/GST-CaM binding, luminescence; 3.6% of 190,000 active;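 further: 0% = both proteins with DMSO and 100% = one protein alone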
# Pf apPOL inh: Pf-apPOL DNA polymerase inhibition. Recombinant Pf-apPOL, molecular beacon fluorescence, 1.5 h. inhibition, % at 10 µM. 0.25% of 210,000 active
# * hit, by the source's call; . = not tested or not shown; + = active, no number; ! = repeats disagree. Rows were chosen to be rich in hits. Some 3.5% of all compounds tested hit in one or more screens of this group. No stated cut-off is given here; in the data, active means inhibition above about 50%; inactive means the rest.
SMILES,mHTT CaM bind,Pf apPOL inh
Cc1ccc(S(=O)(=O)N2CC3CC2CC3NC(=O)c2ccccc2)cc1Cl (centres undefined),0,-5
Cc1cc(C)c(S(=O)(=O)N2CCCC(C)(C(=O)NCc3ccc(F)cc3)C2)c(C)c1 (centres undefined),91*,-4
C(=C1c2ccccc2-c2ccccc21)c1ccccn1,-142,-4
CC(C)(Oc1ccc(Cl)cc1)C(=O)Nc1nnc(C2CC(=O)N(c3ccccc3)C2)o1 (centres undefined),98*,-35
COc1ccc(CNC(=S)O[C@H]2CCC23CCC(c2ccccc2)CC3)cc1 (some centres undefined),-34,1
Cc1ccnc(Nc2nc(-c3ccc4c(c3)OCO4)cs2)c1,56*,-1
CCCN1CCc2nc(N3CCN(c4ccccc4F)CC3)ncc2C1,15,-4
COc1cccc(CC(=O)N2CCCC3(C2)Nc2ccccc2NC3=NC(C)(C)C)c1 (centres undefined),78*,0
CC(=O)c1ccc(NC(=O)C2c3ccccc3Oc3ccccc32)cc1,-3,-7
CN(C)c1ccc(-c2nc3cc(NC(=O)c4ccncc4)ccc3o2)cc1,30,1
CCC1=NN(C(=O)c2ccc(I)cc2)C(O)(C(F)(F)F)C1 (centres undefined),15,3
COc1ccc(-c2coc3cc(OCc4ccc([N+](=O)[O-])cc4)ccc3c2=O)cc1,-3,-5
COc1ccc2nc(-c3ccc(C)c(NC(=O)c4c(F)cccc4Cl)c3)cn2n1,8,-3
Cc1ccc(N2CCN(C(=O)c3csc(C(=O)N4CCCC4)n3)CC2)cc1,29,0
Cc1ccccc1C(=O)c1cn[nH]c1-c1ccccc1O,2,-11
COc1ccc(OC)c(N(CC(=O)O)S(=O)(=O)c2ccc(C)cc2)c1,-2,-2
O=C1c2ccccc2C(=O)N1CSc1n[nH]c(-c2ccccc2)n1,3,0
Cn1c(N2CCC(C(=O)Nc3ccccc3)CC2)cc(=O)n(C)c1=O,42,-1
O=C(Nc1ccc(O)c2c(=O)cc(-c3ccccc3Cl)oc12)c1ccc(Br)cc1,21,-4
CC(C)Cc1ccc(-c2csc(Nc3ccc4c(c3)OCO4)n2)cc1,67*,-2
COCC1CCN(C(=O)c2cccnc2N2CCNC(c3ccccc3)C2)CC1 (centres undefined),-1,4
O=C1CSC(c2cn(-c3ccccc3)nc2-c2cccs2)N1Cc1ccccc1 (centres undefined),3,2
CC(=O)OCc1c(OC(C)=O)ccc2c1OC(=Cc1ccccc1F)C2=O,7,7
COc1ccc(NC(=O)N2CC3CCCN3c3ccccc32)cc1 (centres undefined),62*,1
CCc1ccc(-n2c(C)nc3cc(C(=O)O)ccc32)cc1,1,-4
SMILES,mHTT CaM bind,Pf apPOL inh
N#CC1=C(SCC(=O)Nc2ccccc2)NC(=O)C(C#N)C12CCCC2 (centres undefined),-3,-4
Cc1ccc(NC(=O)c2cc3cc(Br)ccc3oc2=O)c(Br)c1,-2,85*
COc1ccccc1C(=O)O/N=C1\C=CC(=O)C=C1C,+,-1
COc1ccc(N=c2oc3c(C)ncc(CO)c3cc2C(=O)Nc2ccccc2C)c(OC)c1,12,1
CCS(=O)(=O)Nc1ccc(C2(C(=O)N(C)Cc3ccccc3)CCCCC2)cc1,13,1
COc1cc(OC)cc(C2=NC3(CCCC3)N(C(=O)c3ccc(OC)c(OC)c3)C2=S)c1,85*,-4
O=C(NCc1cccs1)C1c2ccccc2Oc2ccccc21,-5,2
Cc1ccc(N=C(NN)c2ccc3ccccc3n2)cc1,45,2
CC1C(=O)N(c2ccc(F)c(Cl)c2)CCN1C(=O)C1CCCC1 (centres undefined),-5,-4
CCCCC(=O)N1CCc2cc(OC)c(OC)cc2C1COc1ccccc1OC (centres undefined),-2,0
O=C(Nn1cnc2c(cnn2-c2ccccc2)c1=O)C1CC(=O)N(c2ccccc2)C1 (centres undefined),-5,-6
O=C(C1CCC(c2cccc(C(F)(F)F)c2)N(C(=O)C2CC2)C1)N1CCOCC1 (centres undefined),-7,-1
COC(=O)c1ccc(C=C2Oc3c(CN4CCOCC4)c(O)cc(C)c3C2=O)cc1,3,-5
O=C(Nc1ccccc1)Nc1nccn(-c2ccccc2)c1=O,4,-3
Cc1ccc(C2CC(C(F)F)n3ncc(C(=O)Nc4cnn(Cc5ccccc5C)c4)c3N2)cc1 (centres undefined),56*,-3
O=C1OC(c2ccccc2)=N/C1=C\c1cn(-c2ccccc2)nc1-c1cccs1,2,-6
CCSc1nnc(NC(=O)c2cccc(OC)c2)s1,-7,-6
Oc1ccc(C2Oc3ccccc3C3CC(c4cccs4)=NN32)cc1O (centres undefined),29,-1
COc1ccc(NC(=O)/C=C/c2ccc(Cl)cc2)cc1,.,-9
Cc1cccc2oc3cc(NCCO)c4c(=O)c5ccccc5c(=O)c4c3[nH]c12,20,-2
O=C(O)CCN1C(=O)C2C3CC(C(Br)C3Br)C2C1=O (centres undefined),0,26
COc1cc(C2c3c(-c4ccc(F)cc4)n[nH]c3C(=O)N2c2ccccc2)ccc1O (centres undefined),78*,-1
COc1cccc(Nc2ccccc2C)c1,15,-3
CN(C)c1ccc(/C=C/C=C2/SC(=Nc3ccccc3)NC2=O)cc1,43,0
CNc1ccc(Cl)c2c1C(=O)c1ccccc1C2=O,77*,33
SMILES,mHTT CaM bind,Pf apPOL inh
O=C(Nc1ccccc1)C(Sc1ccccc1)c1ccccc1 (centres undefined),-20,-2
O=S(=O)(NCc1ccccc1)c1ccc2[nH]c3c(c2c1)CCCCC3,57*,-4
Nc1c(-c2ccccc2Cl)c2cc(Br)ccc2[nH]c1=O,79*,-8
CCC(=O)NC(c1ccccc1Cl)c1cc([N+](=O)[O-])c2cccnc2c1O (centres undefined),100*,-3
O=C(Nc1cc(-c2ccco2)nn1-c1cc(C(F)(F)F)cc(C(F)(F)F)c1)C1CCC1,.,91*
Cc1ccc2cccc(SCc3ccc([N+](=O)[O-])cc3)c2n1,3,-1
Cc1cc(C)c(C2C3CCC=C3C(C#N)=C(N)C2(C#N)C#N)c(C)c1 (centres undefined),41,.
CCCCc1sc(/C=C(/C#N)C(N)=S)cc1[N+](=O)[O-],48,.
Cc1ccc(C)c(N2CCN(C(=O)c3ccc4c(c3)N(C)C(=O)C3CCCCN43)CC2)c1 (centres undefined),94*,-1
COc1ccc(Br)cc1C1SCC(=O)N1c1ccc(Br)cc1 (centres undefined),3,-4
CCCc1cc2c(=O)c(-c3ccc4c(c3)OCCO4)coc2cc1OC(=O)CC,-7,4
CC(C)CNC(=O)C1CCN(c2cccc(Br)c2)C1=O (centres undefined),-4,-1
Cc1cccc(NC(=O)c2cccs2)n1,.,0
Brc1ccc(-c2nn3c(-c4ccccn4)nnc3s2)o1,85*,.
CCc1cc(-c2n[nH]c(C)c2Oc2ccccc2)c(O)cc1O,81*,-10
O=C1/C(=C/c2cccs2)CS/C1=C\c1cccs1,39,-10
COc1ccc(C(=O)N(Cc2nc3cc(Cl)ccc3o2)C2CC2)cc1F,-4,-8
COc1ccccc1NC1=CC(=NS(=O)(=O)c2ccc(C)cc2C)c2ccccc2C1=O,92*,-6
O=C(Cc1ccccc1)Nc1ccccc1NC(=O)Cc1ccccc1,2,-7

# Screening results: PubChem BioAssay, University of Kansas High Throughput Screening Laboratory
